High-throughput results: PubChem, National Center for Advancing Translational Sciences (NCATS)
An excerpt weighted towards active compounds, which were near 3.8% of everything screened.
ATXN2 expr inh – inhibitors of ATXN2 expression. HEK-293 ATXN2-luciferase reporter, luminescence, 24 h. Potency, µM (series often up to 57 µM), actives largely listed as inhibitors. actives 0.72% (n = 360,000). AID 1745845; further: nearly all actives have a fitted effect of over 55% in size
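ATXN2-luciferase reporter cells (luciferase flanked by upstream and downstream ATXN2 gene portions) were treated 24 h at 37 °C with compounds at up to 57 uM. SteadyGlo luminescence gave expression; GF-AFC fluorescence gave viability.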
A549 tox – A549 cytotoxicity, counter-screen for Nrf2 inhibitors. AID 504648. actives 0.16% (n = 390,000). A549 ARE-Fluc cells, CellTiter-Fluor viability, 18-24 h. Potency, µM (series often up to 46 µM), hits mostly inhibitors
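Cytotoxicity counterscreen: CellTiter-Fluor fluorescence was measured in A549 ARE_Fluc cells after 18-24 h of compound exposure in a concentration series. The subsequent BugLite luminescent read reports ARE-luciferase activity.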
HepG2 viability – counter-screen for TGF-b inhibitors: cytotoxicity in HepG2 cells; Potency, µM (series often up to 46.1 µM), actives largely listed as cytotoxic; HepG2 CAGA-GFP viability, ATP luminescence, 18 h; actives 0.76% (n = 410,000); AID 588856
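CellTiter-Glo luminescence gave cytotoxicity after 18 hours at 37 degrees C. The cells were HepG2 CAGA-GFP in 1% FBS DMEM, stimulated with 500 pg/mL TGF-beta after compound addition. %Activity was normalised to no-cell wells (complete cell-killing) and DMSO (no toxicity), and curves were fitted and classified.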
Nrf2 block – Nrf2 pathway inhibition; A549 ARE-Fluc reporter, luciferase luminescence, 18-24 h; AID 504444; actives 2.1% (n = 360,000); Potency, µM (series often up to 46 µM), actives largely listed as inhibitors; further: nearly all actives have a fitted effect of over 60% in size
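Concentration-response testing used A549 ARE_Fluc cells at 5000 cells/well. Following an 18-24 h compound incubation, viability was read by fluorescence (Ex 405/Em 525) and luciferase output by luminescence.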
TGFb inhibitor – TGF-b pathway inhibition | Potency, µM (doses to about 46.1 µM), actives largely listed as inhibitors | HepG2 CAGA-GFP TGF-b/SMAD3 reporter, GFP fluorescence, 18 h; TGF-beta stimulated, 500 pg/mL final | actives 1.2% (n = 410,000); further: nearly all actives have a fitted effect of over 65% in size
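First, reporter cells (HEPG2 CAGA-GFP) rested 2 h at 37 degrees C. Next, compounds were pinned in and TGF-beta added to 500 pg/mL final. After 18 h, GFP was imaged per cell and summed per well.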
S2 tox – reduces viability in counter-screen for ATXN expression inhibitors; S2 cells (HEK-293 line with an ATXN2-luciferase reporter) viability, CellTiter-Fluor protease fluorescence, 24 h; Potency, µM (doses to about 56.7 µM), usual class: cytotoxic; actives 0.49% (n = 400,000); further: nearly all actives have a fitted effect of over 40% in size
A number is an active result; 0 = inactive; ? = inconclusive; - = no result given; ! = a repeat was not active; [ ] = another dose, or the depositor's remark. The call rests on the fitted dose curve; in most records, active means well fitted curve in the direction sought with a large enough effect; inconclusive means small, poorly fitted or top-dose-only effect, or another doubt; inactive means no such curve, though single readings can be large; an effect the other way counts as inactive or inconclusive.

SMILES | ATXN2 expr inh | A549 tox | HepG2 viability | Nrf2 block | TGFb inhibitor | S2 tox
O=C(NC1CC1)C1=C[C@H](c2csc3ccccc23)C[C@H](OCCCCO)O1 | 0 | 0 | 0 | 0 | 0 | 0
CCC1CN(C(=O)NCc2ccc(C)cc2)c2ccccc2O1 (stereo unspecified) | 0 | 0 | 0 | ? | 0 | 0
O=S(=O)(Nc1cccc(-c2nc3cccnc3s2)c1)c1ccc2c(c1)CCCC2 | 0 | 0 | 10µM | ? | 13µM | -
CCCOP(=O)(c1ccc(N(C)C)cc1)C(Nc1ccccc1)c1ccc(C)cc1 (stereo unspecified) | ? | 0 | 0 | ? | ? | 0
Cc1nc2ccccn2c1C(=O)N=Nc1c(O)[nH]c2ccccc12 | 0 | 0 | 0 | ? | 0 | 0
CCCCCOc1ccc(CSCCNC(=S)Nc2ccccc2)cc1 | 0 | 0 | 0 | 0 | 0 | 0
O=C(N/N=C/c1ccc([N+](=O)[O-])o1)C1CCCC1 | 0 | ? | 0 | 16µM | ? | 0
COCCN1C(=O)N[C@@H](c2ccccc2)[C@H](C(C)=O)[C@H]1C | 0 | 0 | 0 | 0 | 0 | 0
c1cc(-c2cc3nc(NCC4CC4)ccn3n2)ccc1OCCN1CCOCC1 | 0 | - | 0 | - | 0 | ?
C=CCNC(=O)/C(C#N)=C/c1c(N(Cc2ccccc2)Cc2ccccc2)nc2ccccn2c1=O | 0 | ? | 0 | 26µM | 0 | ?
CCOc1ccccc1-c1nn2c(Cc3ccccc3)nnc2s1 | 0 | 0[1.84 µM] | 13µM | ? | ? | 0
O=C(c1ccc(F)cc1Cl)N1CCN(S(=O)(=O)c2cccs2)CC1 | 0 | 0 | 0 | ? | 0 | 0
CCOC(=O)[C@H](C)N1[C@H](C)[C@H](c2ccccc2)Oc2ccc(Cl)cc2S1(=O)=O | 0 | 0 | 0 | 0 | 0 | 0
CCOc1ccc(NC(=O)c2ccc(CN3CCc4ccccc4C3)cc2)cc1 | 0 | 0 | 0 | ? | 0 | ?
CCC(=O)NC(c1cccc(C)c1)c1cc(Cl)c2cccnc2c1O (stereo unspecified) | - | 0 | - | 0 | - | -
Cc1cc(C)cc(NC(=O)N2CCC(C(=O)c3ccc(F)cc3)CC2)c1 | 0 | 0 | 0 | 15µM | 0 | 0
COc1ccc(C)cc1NC1(c2ccccc2)C(=O)c2ccccc2C1=O | 0 | 0 | 0 | ? | 0 | 0
Cc1ccc(Nc2nc(N)nc(CN3CCN(Cc4ccc5c(c4)OCO5)CC3)n2)cc1Cl | 0 | 0 | 11µM | 0 | 0 | 0
COc1ccc(CCC(=O)OCC(=O)Nc2ccccc2)cc1 | 0 | 0 | 0 | ? | 0 | 0
Cc1nc(N2CCN(c3ccccn3)CC2)c2c(C)c(C(=O)Nc3ccccc3F)sc2n1 | 0 | 0 | 0 | 16µM | 0 | 0
COc1ccc(C(C)NCCC(c2ccc(OC(C)C)cc2)c2ccccc2OC)cc1 (stereo unspecified) | ? | 0 | 13µM | ? | 11µM | -
Cc1nc(NC(=O)c2cccnc2Cl)sc1C | - | 0 | 0 | ? | 0 | ?
COc1ccc(CN2C(=O)C(CC(=O)NCCCCc3ccccc3)CC(C(=O)N(C(C)C)C(C)C)=C2C)cc1 (stereo unspecified) | ? | - | 0 | - | ? | ?
CCCCCCCCCCn1c2c(c(=N)c3c1CCC3)CCC2 | ? | ? | 0 | ? | 12.6µM | ?
O=C1C(=O)N(C2CCN(S(=O)(=O)c3ccccc3)CC2)CCN1Cc1ccccc1 | 0 | 0 | 0 | ? | 0 | 0
SMILES | ATXN2 expr inh | A549 tox | HepG2 viability | Nrf2 block | TGFb inhibitor | S2 tox
O=[N+]([O-])c1cccc(S(=O)(=O)N2CCN(c3nc(-c4ccccc4)nc4ccccc34)CC2)c1 | - | 0 | 0 | 0 | 0 | -
COc1cc(CCC(=O)Nc2ccc(C)c(S(=O)(=O)N(C)C)c2)cc(OC)c1OC | 0 | 0 | 0 | 23µM | 0 | ?
CCOC(=O)c1c(-c2ccc(C)o2)csc1NC(=O)CSc1nncs1 | 0 | 0 | 0 | 21µM | 0 | 0
Cc1ccc(CN(C(=O)c2ccccc2F)c2ccccn2)o1 | 0 | 0 | 0 | 0 | 0 | 0
CN(NC(=O)c1ccc(Cl)cc1)c1nc(-c2ccccc2)nnc1C(F)(F)F | 0 | 0 | 0 | 23µM | ? | 0
Cc1ccc(C(=O)N2CCN(c3ccc(F)cc3)CC2)cc1S(=O)(=O)N1CCCCC1 | 0 | 0 | 0 | 12µM | 0 | 0
COc1cccc(C(=O)N/N=C/c2ccc(Oc3ccc([N+](=O)[O-])cn3)c(OC)c2)c1 | 0 | ? | 0 | 23µM | 0 | 0
CCOCC(O)COc1ccc(NC(=O)CC[S+](C)C)cc1 (stereo unspecified) | 0 | - | - | - | - | 0
CC(/C=N/NC(=O)c1nnn(-c2nonc2N)c1CN(C)C)=C\c1ccco1 | 0 | 0 | 0 | 0 | 0 | 0
COc1ccc(N=c2scc(-c3ccc(OC)cc3)n2CCO)cc1 | 0 | 0 | 0 | 18.4µM | 0 | 0
C/C(N)=C(/C#N)C(=O)COC(=O)C1CCN(S(=O)(=O)c2cccs2)CC1 | 0 | 0 | 0 | 0 | 0 | 0
Cc1ccc(OCC(O)Cn2c(=N)n(Cc3ccccc3)c3ccccc32)cc1 (stereo unspecified) | ? | 0 | 13µM | ? | ? | ?
CC1(C)CC(=O)C2=C(C1)OC1=C(C(=O)CC(C)(C)C1)C2c1ccc(O)cc1O | 0 | 18µM | 7.1µM | - | 7.1µM | ?
O=C(N/N=C/c1cn(Cc2ccccc2)c2ccccc12)c1cccnc1 | ? | 0 | 0 | ? | 2.82µM | 0
Cc1ncc(C(O)c2ccc(N(C)C)cc2)n1Cc1ccccc1 (stereo unspecified) | - | - | 0 | - | 0 | 0
O=C1c2[nH]nc(-c3ccccc3O)c2C(c2ccccc2)N1Cc1ccco1 (stereo unspecified) | 0 | 0 | 0 | 0 | ? | ?
Cn1c(=O)c2c(nc(NCc3ccc4c(c3)OCO4)n2Cc2ccc(F)cc2)n(C)c1=O | - | 0 | 0 | 23µM | ? | -
N#CC(C#N)=NNc1ccc(S(=O)(=O)N2CCCCC2)cc1 | 0 | ? | 0 | 0 | 7.9µM | ?
CC(c1ccc(F)cc1)n1c(-c2ccc3ccccc3n2)n[nH]c1=S (stereo unspecified) | 0 | 0 | 0 | ? | 0 | 0
COc1ccc(OC)c(CNC(=O)CCc2c(C)nc3c(c2C)c(=O)n(C)c(=O)n3C)c1 | 0 | 0 | 0 | 0 | 0 | 0
CCN(C(=O)C1CCN(c2nc(-c3ccc(OC)cc3)no2)CC1)c1ccc(OC)cc1 | 0 | 0 | 0 | 13µM | ? | ?
CC1(C)OC(=O)C2(Cc3ccccc3N3CCCC32)C(=O)O1 (stereo unspecified) | - | ? | 0 | 0 | 0 | -
Cc1ccc(NC(=O)C2CCN(S(=O)(=O)c3c(C)noc3/C=C/c3ccco3)CC2)cc1C | - | 0 | 0 | 0 | 0 | -
